According to PubChem BioAssay:
Activity calls are given as the source filed them.

How the values were obtained:
[1] = E. coli DRC41 culture turbidity changes, primary screen, E. coli filamentation inducer project, strain DRC41, OD650, 48 h (AID 1152);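 note: E. coli MC1000 strain DRC41 lacking acrAB efflux pump and sulA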; conditions: E. coli DRC41 (acrAB sulA), higher = more signal, called active from +8 up or from −8 down
[2] = small-molecule binders of probe aLefty1, primary screen, biochemical, small-molecule microarray, 635/667 nm fluorescence (AID 1153); conditions: higher = more signal;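 note: score merges spot fluorescence with signal-to-noise ratio from the scanned slide images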
[3] = PSAC antagonists in infected red cells, primary screen, cell-based, P. falciparum Indochina, OD700, 1 h (AID 1154); conditions: P. falciparum Indochina infected RBC osmotic lysis, higher = more signal, called active from +8 up or from −8 down
[4] = PSAC antagonists in infected red cells, primary screen, cell-based, P. falciparum Indochina, OD700, 2 h (AID 1155);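 note: lysis reports solute entry through the parasite surface anion channel PSAC; channel blockers reduce lysis of infected cells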; conditions: P. falciparum Indochina infected erythrocytes, osmotic lysis OD700; higher = more signal, called active from +8 up or from −8 down
[5] = osmotic lysis modulators in infected erythrocytes, primary screen, PSAC antagonist project, cell-based, P. falciparum Indochina, OD700, 3 h (AID 1156); conditions: higher = more signal, called active from +8 up or from −8 down
[6] = PSAC antagonists in infected red cells, primary screen, cell-based, P. falciparum Indochina, OD700, 18 h (AID 1157); conditions: P. falciparum Indochina infected erythrocytes, osmotic lysis OD700, 18 h; higher = more signal, called active from +8 up or from −8 down
[7] = modulators of S6 phosphorylation in cells, primary screen, cell-based, A549, cytoblot, luminescence, serum-stimulated (AID 1158); conditions: A549 phospho-S6 cytoblot, 5 h, higher = more signal;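 note: serum-stimulated A549 lung adenocarcinoma cells; signal is phosphorylated S6 detected by cytoblot immunostaining with HRP secondary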
[8] = molecular target: NADPH oxidase 2 (Homo sapiens) (UniProt P04839); assay: NOX2-dependent H2O2 signal modulators, primary screen, NOX inhibitor project, cell-based, HEK293-NOX2, PMA-stimulated, Amplex Red fluorescence (AID 1159); conditions: 45 min, higher = more signal, called active from +8 up or from −8 down; note: test concentration not given here
[9] = molecular target: NADPH oxidase 4 (Homo sapiens) (UniProt Q9NPH5); assay: NOX4-dependent H2O2 signal modulators, primary screen, NOX inhibitor project, cell-based, HEK293-NOX4, tetracycline-induced, Amplex Red fluorescence (AID 1160); conditions: 45 min, higher = more signal, called active from +8 up or from −8 down
[10] = molecular target: NADPH oxidase 5 (Homo sapiens) (UniProt Q96PH1); assay: NOX5-dependent H2O2 signal modulators, primary screen, NOX inhibitor project, cell-based, HEK293-NOX5, Amplex Red fluorescence (AID 1161); conditions: HEK293-NOX5, ionomycin, 45 min, higher = more signal
[11] = A549 cell viability effects, profiling panel, calcein-AM fluorescence, 48 h, basal (AID 1162); conditions: higher = more signal; note: test concentration not given here
[12] = adipocyte viability effects, profiling panel, cell-based, 3T3-L1 adipocytes, calcein-AM fluorescence, 48 h, basal (AID 1163); conditions: 3T3-L1 adipocytes viability, higher = more signal; note: test concentration not given here
[13] = HepG2 cell viability effects, profiling panel, calcein-AM fluorescence, 48 h, basal (AID 1164); conditions: higher = more signal; note: test concentration not given here
[14] = MM1S cell viability effects, profiling panel, calcein-AM fluorescence, 48 h, basal (AID 1165); conditions: higher = more signal;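 note: viability of MM1S multiple myeloma cells under basal unstimulated conditions; test concentration not given here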
[15] = basal RPMI8226 viability, no added stimulus, profiling panel, cell-based, calcein-AM fluorescence, 48 h, PK04 Diversity Set (AID 1166); conditions: RPMI8226 myeloma viability, higher = more signal;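 note: cells grown under basal conditions without added stimulus; test concentration not given here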
[16] = basal HepG2 mitochondrial membrane potential changes, profiling panel, cell-based, JC-1 fluorescence, 24 h, 100 nL compound (AID 1167); conditions: higher = more signal; note: test concentration not given here
[17] = basal 3T3-L1 adipocyte mitochondrial potential changes, profiling panel, cell-based, JC-1 fluorescence, 3T3-L1 adipocytes, 24 h, 100 nL compound (AID 1168); conditions: JC-1 mitochondrial fluorescence, higher = more signal, called active from +8 up or from −8 down; note: test concentration not given here
[18] = basal RPMI8226 mitochondrial membrane potential changes, profiling panel, cell-based, JC-1 fluorescence, 24 h, 100 nL compound (AID 1169); conditions: RPMI8226 myeloma, JC-1 mitochondrial potential fluorescence, higher = more signal; note: test concentration not given here
[19] = basal MM1S mitochondrial membrane potential changes, profiling panel, cell-based, JC-1 fluorescence, 24 h, 100 nL compound (AID 1170); conditions: higher = more signal; note: test concentration not given here
[20] = A549 lung cancer cell viability effects, profiling panel, resazurin fluorescence, 24 h, PK04 Diversity Set (AID 1171); conditions: higher = more signal, called active from +8 up or from −8 down; note: test concentration not given here

Sequence of NADPH oxidase 4 (Homo sapiens) (Q9NPH5 whole entry, looked up): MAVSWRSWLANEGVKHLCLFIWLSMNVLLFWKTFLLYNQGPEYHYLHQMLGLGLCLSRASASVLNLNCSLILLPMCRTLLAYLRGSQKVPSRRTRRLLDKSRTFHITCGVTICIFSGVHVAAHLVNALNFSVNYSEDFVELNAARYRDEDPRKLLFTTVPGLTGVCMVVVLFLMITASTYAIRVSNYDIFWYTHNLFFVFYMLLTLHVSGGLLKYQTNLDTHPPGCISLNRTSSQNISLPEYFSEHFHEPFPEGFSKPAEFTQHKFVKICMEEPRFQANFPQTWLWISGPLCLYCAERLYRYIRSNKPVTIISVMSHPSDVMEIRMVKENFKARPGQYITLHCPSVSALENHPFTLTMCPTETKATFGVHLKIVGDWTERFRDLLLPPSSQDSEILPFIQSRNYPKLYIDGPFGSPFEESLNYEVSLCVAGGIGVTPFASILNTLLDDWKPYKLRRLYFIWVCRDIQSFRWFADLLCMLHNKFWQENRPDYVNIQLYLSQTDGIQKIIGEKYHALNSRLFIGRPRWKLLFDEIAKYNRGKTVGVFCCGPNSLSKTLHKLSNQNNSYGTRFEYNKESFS
Sequence of NADPH oxidase 2 (Homo sapiens) (P04839 whole entry, looked up): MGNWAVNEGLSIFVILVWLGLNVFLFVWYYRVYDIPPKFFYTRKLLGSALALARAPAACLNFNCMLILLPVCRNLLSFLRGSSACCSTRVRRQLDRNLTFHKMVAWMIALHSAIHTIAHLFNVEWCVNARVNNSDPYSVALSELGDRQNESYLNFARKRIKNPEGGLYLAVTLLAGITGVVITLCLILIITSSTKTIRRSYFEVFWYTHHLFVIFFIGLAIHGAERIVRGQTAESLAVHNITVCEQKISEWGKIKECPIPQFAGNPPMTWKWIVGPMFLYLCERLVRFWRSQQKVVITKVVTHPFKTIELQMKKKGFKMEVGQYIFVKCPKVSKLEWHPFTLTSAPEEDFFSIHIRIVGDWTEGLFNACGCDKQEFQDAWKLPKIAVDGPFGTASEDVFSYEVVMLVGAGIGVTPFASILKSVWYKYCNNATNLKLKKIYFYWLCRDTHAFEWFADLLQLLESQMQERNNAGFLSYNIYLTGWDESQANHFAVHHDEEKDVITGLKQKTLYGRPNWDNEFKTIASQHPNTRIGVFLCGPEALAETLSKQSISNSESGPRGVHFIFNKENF
Sequence of NADPH oxidase 5 (Homo sapiens) (Q96PH1 whole entry, looked up): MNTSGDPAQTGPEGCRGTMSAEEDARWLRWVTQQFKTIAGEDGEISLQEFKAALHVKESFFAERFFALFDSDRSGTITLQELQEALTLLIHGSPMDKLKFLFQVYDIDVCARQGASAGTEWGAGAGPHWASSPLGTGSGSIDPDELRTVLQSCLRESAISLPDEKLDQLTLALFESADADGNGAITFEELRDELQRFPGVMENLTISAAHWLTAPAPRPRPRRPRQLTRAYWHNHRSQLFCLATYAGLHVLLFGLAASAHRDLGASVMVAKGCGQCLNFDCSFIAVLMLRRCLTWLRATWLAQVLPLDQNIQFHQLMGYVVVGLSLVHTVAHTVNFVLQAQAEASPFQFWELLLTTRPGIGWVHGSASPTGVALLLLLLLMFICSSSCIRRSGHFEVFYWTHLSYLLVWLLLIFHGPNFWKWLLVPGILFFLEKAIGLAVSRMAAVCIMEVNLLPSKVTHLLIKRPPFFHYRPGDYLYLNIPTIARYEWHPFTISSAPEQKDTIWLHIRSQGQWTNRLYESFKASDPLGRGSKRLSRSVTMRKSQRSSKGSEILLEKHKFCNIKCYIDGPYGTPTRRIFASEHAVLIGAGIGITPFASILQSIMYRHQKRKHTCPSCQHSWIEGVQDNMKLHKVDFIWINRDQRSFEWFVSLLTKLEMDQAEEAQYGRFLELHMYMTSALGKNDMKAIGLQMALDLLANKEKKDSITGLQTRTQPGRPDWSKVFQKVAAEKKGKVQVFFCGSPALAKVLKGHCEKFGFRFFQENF

Structure (SMILES) | z-score [1] | composite z-score [2] | z-score [3] | z-score [4] | z-score [5] | z-score [6] | z-score [7] | z-score [8] | z-score [9] | z-score [10] | z-score [11] | z-score [12] | z-score [13] | z-score [14] | z-score [15] | z-score [16] | z-score [17] | z-score [18] | z-score [19] | z-score [20]
COCCCN1C(=O)[C@@]2(Cc3ccccc31)c1ccccc1C(=O)N(Cc1ccccc1OC)[C@H]2c1ccc(CO)cc1 | 0.168 (inactive) | 0.193 | 0.883 (inactive) | 0.216 (inactive) | 0.0049 (inactive) | -0.185 (inactive) | 0.592 | 0.0278 (inactive) | 0.545 (inactive) | 1.41 | -0.609 | 1.12 | -0.95 | -0.492 | -0.452 | -0.499 | -0.722 (inactive) | 0.695 | -0.0862 | -0.458 (inactive)
CC(C)CNC(=O)[C@@H]1c2ccccc2C(=O)N(CC23CC4CC(CC(C4)C2)C3)[C@H]1c1ccc(CO)cc1 | 0.075 (inactive) | -0.0559 | 0.317 (inactive) | -0.93 (inactive) | -0.348 (inactive) | -1.22 (inactive) | 0.84 | -0.234 (inactive) | -0.616 (inactive) | -1.78 | 0.226 | 0.918 | 0.537 | 0.107 | -0.35 | 1.38 | 1.64 (inactive) | -0.217 | -0.0634 | 0.915 (inactive)
CCOC(=O)C1=CC[C@@H](c2ccccc2)N(S(=O)(=O)C[Si](C)(C)C)[C@H]1c1ccccc1 | -2.2 (inactive) | 0.0437 | 2.05 (inactive) | 1.83 (inactive) | 0.0192 (inactive) | 0.999 (inactive) | -0.692 | 0.324 (inactive) | -1.26 (inactive) | 0.839 | -0.96 | 0.147 | 0.0425 | 0.0106 | 0.242 | -1.37 | -0.479 (inactive) | -0.687 | -0.667 | 0.946 (inactive)
N[C@@H](Cc1ccccc1)Cn1cc(C2(O)CCCCC2)nn1 | -1.05 (inactive) | 0.099 | 0.225 (inactive) | -0.304 (inactive) | 0.005 (inactive) | 0.137 (inactive) | -0.225 | 0.0811 (inactive) | 1.51 (inactive) | 1.19 | -0.359 | -0.169 | 0.0224 | -0.991 | -0.775 | -0.739 | -0.375 (inactive) | -0.622 | -0.313 | -0.279 (inactive)
